Results on three compounds are retold here after PubChem BioAssay (NCATS).

Several values for one entry are separate records, joined by “and”; a condition that tells them apart may be missing. Identical values can stand only once. Inconclusive results are not listed. Activity calls are given as the source filed them. Unless noted, calls follow the shape of the dose curve; as a rule, active = well fitted curve in the direction sought with a large enough effect; inconclusive = small, poorly fitted or top-dose-only effect, or another doubt; inactive = no such curve, though single readings can be large; an effect the other way counts as inactive or inconclusive.

Test [1] in a line: Stat Signaling Pathway (AID 446; active = well fitted curve in either direction with a large enough effect, not every such curve was filed as active;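 also: ME-180 cervical cancer cells given 40 pM IL-6 alongside compound; SIE-controlled beta-lactamase reporter measured as 460/530 nm FRET emission ratio; % is scaled to controls: 0 for no effect and ±100 for the full control effect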). To be noted: ME-180 SIE beta-lactamase reporter, IL-6 stimulated, 5 h. Put shortly:
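Screening format detects activators and inhibitors alike: ME-180 SIE-bla cells stimulated at 40 pM IL-6 for 5 hrs with compound, then dual-emission beta-lactamase read at 405 nm excitation.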

In test [2] the target is Mitogen-activated protein kinase 10 (Mus musculus) (UniProt Q61831). Put plainly: JNK3 AlphaScreen Assay (AID 530; active = well fitted curve in either direction with a large enough effect, not every such curve was filed as active;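 also: kinase came from lysate of stimulated human HepG2 cells; signal reports phosphorylation of biotinylated GST-cJun 1-79 at Ser73 with 10 µM ATP; % is scaled to controls: 0 for no effect and ±100 for the full control effect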). A digest of the protocol: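 Room-temperature AlphaScreen kinase assay; pre-activated HepG2 lysate as JNK3 source, biotin-GST-cJun(1-79) substrate, 10 uM ATP, compound 15 min preincubation.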
For orientation: In Alpha technology, singlet oxygen from a donor bead excites a nearby acceptor bead.

Test [3] deals with 3',5'-cyclic-AMP phosphodiesterase 4B (Homo sapiens) (UniProt Q07343). Kind of test: qHTS Assay for Inhibitors of PDE-IV (AID 607; active = well fitted activation curve with a large enough effect in the main read-out, with a control signal flat, not every such curve was filed as active; also: % of control where 0% means no effect). A digest of the protocol: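 The readout is membrane depolarisation from a cAMP-sensing CNG channel, detected with a potential dye at ex 535/em 590. Cells were HEK293-derived (endogenous PDE-IV) at 1000 cells/well, titrated up to 22.9 uM final.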
3',5'-cyclic-AMP phosphodiesterase 4B (Homo sapiens), sequence (Q07343 whole entry, looked up): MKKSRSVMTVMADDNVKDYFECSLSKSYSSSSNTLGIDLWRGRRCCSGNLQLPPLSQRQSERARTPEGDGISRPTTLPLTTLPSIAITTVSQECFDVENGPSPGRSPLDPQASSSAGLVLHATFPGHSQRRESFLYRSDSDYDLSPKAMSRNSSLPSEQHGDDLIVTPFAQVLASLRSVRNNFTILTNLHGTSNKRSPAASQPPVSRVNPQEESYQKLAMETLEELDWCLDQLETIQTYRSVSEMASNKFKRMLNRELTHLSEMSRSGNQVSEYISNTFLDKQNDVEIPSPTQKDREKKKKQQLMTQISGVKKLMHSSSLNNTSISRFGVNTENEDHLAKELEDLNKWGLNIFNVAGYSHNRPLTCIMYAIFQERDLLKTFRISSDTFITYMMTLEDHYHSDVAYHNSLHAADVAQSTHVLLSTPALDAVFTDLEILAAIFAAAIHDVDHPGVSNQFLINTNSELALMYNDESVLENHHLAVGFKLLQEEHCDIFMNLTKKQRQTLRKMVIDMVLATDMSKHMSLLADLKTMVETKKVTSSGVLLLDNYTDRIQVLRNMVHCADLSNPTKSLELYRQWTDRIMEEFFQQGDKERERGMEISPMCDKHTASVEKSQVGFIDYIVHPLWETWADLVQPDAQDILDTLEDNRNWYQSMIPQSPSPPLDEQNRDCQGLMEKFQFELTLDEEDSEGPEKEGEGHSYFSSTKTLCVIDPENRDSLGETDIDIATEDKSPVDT
Test [4] deals with Guanine nucleotide-binding protein G(i) subunit alpha-1 (Homo sapiens) (UniProt P63096). Kind of test: qHTS Assay for Inhibitors of RGS12 GoLoco Motif Activity (Green Fluorophore) (AID 879).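 Also: 0% = labeled peptide with Gαi1 and full inhibition = labeled peptide alone without protein; negative values mean loss of peptide binding seen as reduced polarization.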 Put shortly:
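Fluorescence polarization assay: 50 nM Gαi1 with 10 nM FITC-labeled RGS12 GoLoco peptide in 10 mM Tris pH 7.5, 150 mM NaCl, 0.1 mM GDP, 0.05% NP40, 10 min at room temperature with compound.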

In test [5] the target is Muscarinic acetylcholine receptor M1 (Rattus norvegicus) (UniProt P08482). Kind of test: qHTS Assay for Antagonists of Acetylcholine Muscarinic M1 Receptor: Kinetic Measurement of Intracellular Calcium Response (AID 943). Also: nearly all actives have a fitted effect of over 75% in size. Also: potency is read from the fitted curve at half-maximal effect.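 As to activity change, negative = inhibition: Fluo-4 calcium signal as peak divided by basal fluorescence over 4 min.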 A digest of the protocol:
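Intracellular calcium flux, recorded with Fluo-4 in a kinetic plate reader, served as signal; the response to carbachol at EC80 (100 nM final) was taken as maximal over minimal fluorescence after a 10 min compound pre-incubation in rat M1-CHO cells.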
(In qHTS, concentration-response curves come from the screen itself.)

Test [6] concerns the target Pyruvate kinase PKM (Homo sapiens) (UniProt P14618). Kind of test: qHTS Assay for Activators of Human Muscle Pyruvate Kinase (AID 954; active = well fitted curve in the direction sought with a large enough effect, not every such curve was filed as active;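 also: 0% = uninhibited enzyme and -100% = no enzyme or full thiadiazolimine inhibition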). Put shortly:
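Reaction: 0.1 nM purified PKM2 with 0.5 mM phosphoenolpyruvate and 0.1 mM ADP, room temperature, 1 h. Readout: luciferase-based ATP luminescence after stop reagent. Activators judged against a 0.3 nM enzyme column.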

Test [7] has as its target Alpha-galactosidase A (Homo sapiens) (UniProt P06280). Kind of test: Counterscreen for Glucocerebrosidase Inhibitors: qHTS Assay for Human alpha-Galactosidase at pH 4.5 (AID 992). Also: 0% is about no effect. A digest of the protocol: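 Concentration-response curves (0.7 nM to 77 uM final) were modeled with the Hill equation to give AC50. Reactions: 2 nM enzyme, 80 uM fluorogenic alpha-galactoside, pH 4.5 citric acid buffer, 20 min, room temperature.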

For test [8], the target named is alpha-glucosidase (Oryza sativa, rice) (UniProt Q653V4). Put plainly: Counterscreen for Glucocerebrosidase Inhibitors: qHTS Assay for Rice alpha-Glucosidase at pH 5.0 (AID 997).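 Also: 0% = full activity with enzyme and -100% = basal without enzyme.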 Put shortly: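 Rice alpha-glucosidase (4 nM final) with 400 uM 4-methylumbelliferyl-alpha-D-glucopyranoside in citrate buffer pH 5.0, 20 min at room temperature, stopped at pH 10; fluorescence 365/440 nm, compounds 0.7 nM–77 uM, AC50 from Hill fits.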
For orientation: A counterscreen serves to expose hits that act by an unwanted route or on another target.

Test [9] in a line: qHTS Assay for Lipid Storage Modulators (AID 1519; calls by dose curve). To be noted: Drosophila S3 cells, BODIPY lipid droplet/cell ratio, laser cytometry, cells loaded with oleic acid. Put shortly:
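Cells seeded at 5,000 per well were treated with compounds over a concentration series and loaded with oleic acid (400 uM, as added). Lipid droplet fluorescence (488 nm excitation, 500-530 nm channel) was read by laser-scanning cytometry and normalized to 20 uM Triacsin C.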

The target of test [10] is Ubiquitin carboxyl-terminal hydrolase 1 (Homo sapiens) (UniProt O94782). Put plainly: Inhibitors of USP1/UAF1: Pilot qHTS (AID 504865).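 Also: rhodamine fluorescence freed from ubiquitin-rhodamine substrate followed over time; top concentration of the series differs between compounds; % is scaled to controls: 0 for no effect and ±100 for the full control effect; nearly all actives have a fitted effect of over 35% in size.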 Put shortly: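 Deubiquitinase activity followed as kinetic rhodamine fluorescence release from 150 nM Ub-Rho. 1 nM USP1/UAF1 with compound, after 15 min room-temperature preincubation, in HEPES pH 7.8 buffer containing TCEP, EDTA, BSA and Tween-20.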
Ubiquitin carboxyl-terminal hydrolase 1 (Homo sapiens), sequence (O94782 whole entry, looked up): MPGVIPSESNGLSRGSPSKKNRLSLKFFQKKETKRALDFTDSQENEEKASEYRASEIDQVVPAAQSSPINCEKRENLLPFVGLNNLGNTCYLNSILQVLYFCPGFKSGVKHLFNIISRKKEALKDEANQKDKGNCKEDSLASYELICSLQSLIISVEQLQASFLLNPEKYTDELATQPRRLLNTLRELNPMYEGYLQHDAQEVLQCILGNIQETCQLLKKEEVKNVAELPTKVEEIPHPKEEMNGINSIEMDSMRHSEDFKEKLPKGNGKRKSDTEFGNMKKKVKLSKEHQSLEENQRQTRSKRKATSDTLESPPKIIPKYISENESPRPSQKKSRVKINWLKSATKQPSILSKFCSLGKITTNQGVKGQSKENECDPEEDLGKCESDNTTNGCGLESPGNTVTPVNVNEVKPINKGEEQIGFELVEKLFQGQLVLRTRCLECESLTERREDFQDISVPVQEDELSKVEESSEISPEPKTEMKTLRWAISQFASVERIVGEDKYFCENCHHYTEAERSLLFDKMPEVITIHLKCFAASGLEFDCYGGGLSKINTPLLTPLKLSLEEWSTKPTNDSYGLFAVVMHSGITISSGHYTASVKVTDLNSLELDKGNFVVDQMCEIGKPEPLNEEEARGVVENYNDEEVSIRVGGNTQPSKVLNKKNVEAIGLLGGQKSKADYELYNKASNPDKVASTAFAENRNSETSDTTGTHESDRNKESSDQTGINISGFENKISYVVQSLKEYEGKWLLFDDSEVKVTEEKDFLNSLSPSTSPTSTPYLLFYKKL

Test [11] has as its target DNA dC->dU-editing enzyme APOBEC-3G (Homo sapiens) (UniProt Q9HC16). Kind of test: qHTS for inhibitors of Vif-A3G interactions: Validation (AID 588379). Also: 0% is about no effect. A digest of the protocol:
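HeLa cells stably expressing Vif and A3G-eYFP, 700 cells/well, incubated overnight at 37 deg C, then exposed to compound overnight at 37 deg C. Inhibition of Vif-mediated degradation read as increased yellow fluorescence (Ex 488/Em 500-530) by laser-scanning cytometry.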

Test [12] relates to Zika virus NS2B-NS3 protease. Put plainly: Primary screen GU AMC qHTS for Zika virus inhibitors (AID 1347154).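 Also: 0% = no-inhibitor control and -100% = no-enzyme control; nearly all actives have a fitted effect of over 70% in size.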 A digest of the protocol:
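Fluorogenic AMC-substrate cleavage by noncovalent NS2B-NS3 protease complex (25 nM, pH 8.0 Tris buffer with Tween 20) followed for 15 minutes at room temperature (~20% conversion). Percent inhibition from ex340/em450 signal change, fitted by 4-parameter Hill equation.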

Test [13] deals with Cytochrome P450 3A4 (Homo sapiens) (UniProt P08684). Put plainly: qHTS Assay for Inhibitors and Substrates of Cytochrome P450 3A4 (AID 884). Also: potency is read from the fitted curve at half-maximal effect; nearly all actives have a fitted effect of over 50% in size. Put shortly: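 20 nM human CYP3A4 with 25 uM Luciferin-PPXE (at KM) in 200 mM KPO4, preincubated 10 min with compound; NADPH regeneration started a 60 min RT reaction. Luciferin detected by luminescence, normalized to 57 uM ketoconazole as full inhibition.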
Cytochrome P450 3A4 (Homo sapiens), sequence (P08684 whole entry, looked up): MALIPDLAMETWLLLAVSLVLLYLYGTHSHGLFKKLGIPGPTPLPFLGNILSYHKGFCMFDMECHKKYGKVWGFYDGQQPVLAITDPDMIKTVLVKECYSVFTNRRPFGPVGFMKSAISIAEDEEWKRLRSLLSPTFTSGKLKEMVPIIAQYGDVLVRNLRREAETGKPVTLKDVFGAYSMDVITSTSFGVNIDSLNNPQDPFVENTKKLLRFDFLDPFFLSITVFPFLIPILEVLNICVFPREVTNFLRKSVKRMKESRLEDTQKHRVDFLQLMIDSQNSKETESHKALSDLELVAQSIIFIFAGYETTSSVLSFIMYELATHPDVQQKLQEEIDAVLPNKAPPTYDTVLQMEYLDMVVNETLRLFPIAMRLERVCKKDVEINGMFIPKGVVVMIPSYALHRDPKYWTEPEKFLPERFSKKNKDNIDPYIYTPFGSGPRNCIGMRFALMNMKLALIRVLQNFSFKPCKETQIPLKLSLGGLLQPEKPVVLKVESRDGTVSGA

The target is the same in test [14]. Put plainly: qHTS Assay for Activators of Cytochrome P450 3A4 (AID 885). Also: nearly all actives have a fitted effect of over 65% in size. Put shortly:
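Steps: enzyme/substrate mix dispensed; compound added, 10 min RT; NADPH regeneration solution added, 60 min RT; luciferin detection buffer stops reaction; 20 min later luminescence measured.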

Test [15] can be described thus: Primary qHTS for small molecule stabilizers of the endoplasmic reticulum resident proteome: Secreted ER Calcium Modulated Protein (SERCaMP) assay (AID 1508630). Also: % is scaled to controls: 0 for no effect and ±100 for the full control effect. Put shortly: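 GLuc-SERCaMP-expressing SH-SY5Y cells, pretreated 16 h with compound, are challenged with thapsigargin to empty ER calcium stores; after 4 h, coelenterazine is added directly to the medium and luminescence is imaged.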

A short description of test [16]: AP1 Signaling Pathway (AID 357; active = well fitted curve in either direction with a large enough effect, not every such curve was filed as active;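 also: ME-180 reporter cells stimulated with EGF at its EC50 level; % is scaled to controls: 0 for no effect and ±100 for the full control effect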). To be noted: ME-180 (cervical carcinoma) AP-1-bla reporter, EGF-induced, beta-lactamase ratio, 5 h; at 38 µM (top of the series). A digest of the protocol:
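Modulation of EGF-driven AP-1 transcription was assessed with a beta-lactamase reporter in ME-180 cells. Compound and EC50 EGF were co-incubated 5 hours at 37 °C before 2.5-hour CCF4 loading at room temperature and dual-emission reading.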

Test [17] has as its target Cytochrome P450 1A2 (Homo sapiens) (UniProt P05177). Kind of test: p450-cyp1a2 (AID 410; calls by dose curve;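 also: -100% = full effect of reference inhibitor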). Put shortly:
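Inhibition was calculated relative to 57 uM furafylline (full inhibition). The reaction used human CYP1A2 at 20nM with Luciferin-ME at its Km, 100uM, driven by an NADPH-regenerating system for 60 min at room temperature.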

A short description of test [18]: NFAT Signaling Pathway (AID 444; active = well fitted curve in either direction with a large enough effect, not every such curve was filed as active). To be noted: Jurkat NFAT-bla M1, carbachol, beta-lactamase ratio, 5 h; at 38 µM (top of the series). Put shortly: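 Read-out: CCF4 FRET ratio (460 nm/530 nm) after 1 h RT dye loading, used for %activity and AC50 from titration series. Cells: Jurkat NFAT-β-lactamase/M1 line, treated with compound plus 1 uM carbachol for 5 h, 37 °C.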

Test [19] has as its target Glucocorticoid receptor (Homo sapiens) (UniProt P04150). Put plainly: GR-GFP Redistribution (AID 450;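 active = compounds whose dose series gives a full or clear partial fitted curve of increased nuclear translocation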; also: potency is read from the fitted curve at half-maximal effect). As to conditions: U2OS GR-GFP nuclear translocation, laser cytometry, 2 h.
Test [20] shares this target. Put plainly: GR-EFC Redistribution (AID 451; calls by dose curve; also: potency is read from the fitted curve at half-maximal effect). To be noted: CHO-K1 GR-EFC translocation, beta-gal luminescence, 2 h. A digest of the protocol: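 Translocation of GR-ED fusion to nuclear EA restores b-gal, read by luminescence after 1 h room-temperature detection. Engineered CHO-K1 biosensor cells, 1,000/well, exposed 2 h at 37 C to titrations up to 46 uM final.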
Test [21] is described as follows: Confirmation and Secondary Assay for Modulators of Hemoglobin Beta Chain Splicing at IVS2 654 locus (AID 910).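 Also: HeLa cells stably carrying EGFP split by mutant beta-globin IVS2-654 intron; per-well total GFP intensity by laser scanning cytometry after 2-day treatment; % of control where 0% means no effect.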 Put shortly: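 Readout: per-well total peak green fluorescence (488 nm ex, 500–520 nm em) from objects 5–250 µm, reflecting correct splicing of an EGFP-654 reporter. Compounds were applied for 2 days at 37 °C to overnight-plated HeLa EGFP-654 cells; controls were DMSO and 500 nM IVS2-654 PNA.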

A short description of test [22]: Confirmation and Secondary Assay for Modulators of Hemoglobin Beta Chain Splicing at IVS2 705 locus (AID 930).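 Also: HeLa cells stably expressing the EGFP-705 splicing reporter; GFP fluorescence per well restored by corrected splicing of the IVS2-705 intron in EGFP; % of control where 0% means no effect.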 Put shortly:
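Splice-correction reporter: EGFP cDNA split by beta-globin intron 2 bearing the 705 mutation, stably in HeLa. Compound incubation 2 days, 37C; fluorescent objects 5-250 µm summed per well.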

Test [23] deals with Muscarinic acetylcholine receptor M1 (Rattus norvegicus) (UniProt P08482). Kind of test: qHTS Assay for Antagonists of Acetylcholine Muscarinic M1 Receptor: Measurement of IP-One Response (AID 944). Also: nearly all actives have a fitted effect of over 75% in size. Put shortly: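 Steps: plate transfected CHO-M1 cells overnight; add test compound, 10 min; add carbachol (200 nM, EC80) in stimulation buffer with LiCl; incubate 30 min; add labelled IP1 tracer and anti-IP1 antibody in lysis buffer; read HTRF after 10 min.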
Muscarinic acetylcholine receptor M1 (Rattus norvegicus), sequence (P08482 whole entry, looked up): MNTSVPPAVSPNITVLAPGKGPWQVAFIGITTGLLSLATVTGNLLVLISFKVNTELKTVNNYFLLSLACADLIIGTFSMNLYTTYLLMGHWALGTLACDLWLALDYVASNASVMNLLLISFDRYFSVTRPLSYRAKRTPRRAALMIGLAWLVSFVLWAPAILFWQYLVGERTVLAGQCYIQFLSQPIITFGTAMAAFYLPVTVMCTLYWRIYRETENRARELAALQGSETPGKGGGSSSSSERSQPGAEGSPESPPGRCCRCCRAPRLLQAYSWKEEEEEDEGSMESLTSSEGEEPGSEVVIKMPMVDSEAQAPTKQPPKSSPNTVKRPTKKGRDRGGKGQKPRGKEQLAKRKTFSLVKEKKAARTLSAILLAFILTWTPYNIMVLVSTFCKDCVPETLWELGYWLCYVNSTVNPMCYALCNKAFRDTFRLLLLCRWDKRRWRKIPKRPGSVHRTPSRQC

For test [24], the target named is Pyruvate kinase (Leishmania mexicana) (UniProt Q27686). Kind of test: qHTS Validation Assay for Inhibitors of Leishmania Mexicana Pyruvate Kinase (AID 945).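 Also: 0% = DMSO only neutral control wells.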 Put shortly: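 The enzyme is a highly purified E451W mutant of LmPYK used at 0.2 nM. It converts 0.5 mM PEP and 0.1 mM ADP over 1 h at room temperature; product ATP is quantified by luciferase luminescence relative to DMSO controls.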

[25] abbreviates: measured here: cell count channel max response.
The mark [26] stands for this setting: measured here: lipid channel max response.

Glucocorticoid receptor (Homo sapiens), sequence (P04150 whole entry, looked up, the tested form may be a part): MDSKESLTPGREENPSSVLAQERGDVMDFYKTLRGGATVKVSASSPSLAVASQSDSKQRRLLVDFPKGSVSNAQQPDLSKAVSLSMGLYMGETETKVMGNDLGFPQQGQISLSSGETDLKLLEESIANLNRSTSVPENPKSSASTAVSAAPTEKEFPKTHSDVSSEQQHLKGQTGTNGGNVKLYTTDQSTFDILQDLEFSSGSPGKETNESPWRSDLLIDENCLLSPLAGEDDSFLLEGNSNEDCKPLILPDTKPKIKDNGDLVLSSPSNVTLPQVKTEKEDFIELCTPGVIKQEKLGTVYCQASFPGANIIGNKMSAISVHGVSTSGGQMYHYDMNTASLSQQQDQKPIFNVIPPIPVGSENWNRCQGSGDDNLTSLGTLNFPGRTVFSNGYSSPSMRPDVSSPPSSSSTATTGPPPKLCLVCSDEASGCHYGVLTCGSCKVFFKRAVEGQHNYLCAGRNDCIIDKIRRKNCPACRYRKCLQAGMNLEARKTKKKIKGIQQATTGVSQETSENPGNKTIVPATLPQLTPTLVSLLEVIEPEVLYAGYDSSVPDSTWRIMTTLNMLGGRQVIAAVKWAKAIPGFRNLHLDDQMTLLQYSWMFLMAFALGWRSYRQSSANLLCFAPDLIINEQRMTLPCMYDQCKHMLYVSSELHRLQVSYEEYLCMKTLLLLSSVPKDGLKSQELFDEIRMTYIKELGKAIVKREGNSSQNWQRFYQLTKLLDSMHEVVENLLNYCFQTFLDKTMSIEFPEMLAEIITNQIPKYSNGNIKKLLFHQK
Guanine nucleotide-binding protein G(i) subunit alpha-1 (Homo sapiens), sequence (P63096 whole entry, looked up): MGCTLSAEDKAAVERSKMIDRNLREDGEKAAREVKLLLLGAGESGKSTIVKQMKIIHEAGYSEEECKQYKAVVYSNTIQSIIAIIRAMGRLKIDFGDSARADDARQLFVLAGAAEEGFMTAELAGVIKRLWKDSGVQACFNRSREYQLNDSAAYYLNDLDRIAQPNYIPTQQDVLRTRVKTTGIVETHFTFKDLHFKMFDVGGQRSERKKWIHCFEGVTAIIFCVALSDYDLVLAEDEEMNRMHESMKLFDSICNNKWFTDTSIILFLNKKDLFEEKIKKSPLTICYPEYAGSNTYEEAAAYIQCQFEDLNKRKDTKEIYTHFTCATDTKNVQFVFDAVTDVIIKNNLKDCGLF
Pyruvate kinase PKM (Homo sapiens), sequence (P14618 whole entry, looked up): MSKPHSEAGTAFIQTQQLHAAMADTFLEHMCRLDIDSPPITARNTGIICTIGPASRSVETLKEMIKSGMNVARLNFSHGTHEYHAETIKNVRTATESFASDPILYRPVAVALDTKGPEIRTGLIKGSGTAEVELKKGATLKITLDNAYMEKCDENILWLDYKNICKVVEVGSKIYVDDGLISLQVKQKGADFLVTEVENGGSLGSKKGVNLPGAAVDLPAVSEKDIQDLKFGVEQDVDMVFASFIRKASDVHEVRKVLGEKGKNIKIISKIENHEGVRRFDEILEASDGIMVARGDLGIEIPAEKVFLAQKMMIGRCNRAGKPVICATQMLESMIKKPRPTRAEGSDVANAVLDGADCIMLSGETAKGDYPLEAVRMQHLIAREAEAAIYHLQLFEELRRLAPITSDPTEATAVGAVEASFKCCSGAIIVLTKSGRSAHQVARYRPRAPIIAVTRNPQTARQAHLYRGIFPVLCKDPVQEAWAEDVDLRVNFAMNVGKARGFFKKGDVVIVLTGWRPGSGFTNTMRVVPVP
DNA dC->dU-editing enzyme APOBEC-3G (Homo sapiens), sequence (Q9HC16 whole entry, looked up): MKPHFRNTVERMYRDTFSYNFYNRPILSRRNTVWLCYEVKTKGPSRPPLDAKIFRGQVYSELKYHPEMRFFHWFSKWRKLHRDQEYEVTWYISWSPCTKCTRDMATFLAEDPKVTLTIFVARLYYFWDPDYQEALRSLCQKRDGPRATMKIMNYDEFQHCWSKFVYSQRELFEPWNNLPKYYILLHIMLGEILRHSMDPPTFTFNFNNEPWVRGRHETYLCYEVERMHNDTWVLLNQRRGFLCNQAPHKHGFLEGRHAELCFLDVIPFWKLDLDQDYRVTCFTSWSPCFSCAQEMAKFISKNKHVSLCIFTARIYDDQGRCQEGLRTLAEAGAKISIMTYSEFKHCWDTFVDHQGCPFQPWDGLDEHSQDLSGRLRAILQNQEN
Alpha-galactosidase A (Homo sapiens), sequence (P06280 whole entry, looked up): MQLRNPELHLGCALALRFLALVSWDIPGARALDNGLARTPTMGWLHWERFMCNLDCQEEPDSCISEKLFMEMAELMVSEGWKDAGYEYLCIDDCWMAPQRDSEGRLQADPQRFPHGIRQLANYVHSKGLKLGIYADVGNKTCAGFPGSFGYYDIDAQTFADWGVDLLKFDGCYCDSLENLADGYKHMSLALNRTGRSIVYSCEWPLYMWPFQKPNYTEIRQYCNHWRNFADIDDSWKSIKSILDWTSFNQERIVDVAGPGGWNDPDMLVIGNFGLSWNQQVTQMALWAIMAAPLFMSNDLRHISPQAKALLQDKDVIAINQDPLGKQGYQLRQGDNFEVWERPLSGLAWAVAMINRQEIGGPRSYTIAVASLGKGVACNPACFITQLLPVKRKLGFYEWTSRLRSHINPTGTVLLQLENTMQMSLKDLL

In the case of `Cc1ccc(/C(=C/CN2CCCC2)c2ccccn2)cc1`, the activity, negative = inhibition in test [1] (at 17.2 µM (top of the series)) is 6.54% (inactive); in test [1] (at 38 µM (top of the series)) it was -0.742% (inactive). For the same compound, the Potency entry in [2], in [3], in [10], in test [11] and in test [12] was “inactive” each time. Also, the result in test [4], in [6], in test [7] and in test [8] was inactive. The Potency in test [5] was 1.26 µM (active). Also, the activity change, negative = inhibition is -1.93% (inactive) in test [9] (at 25.7 µM (top of the series)) and 3.43% (inactive) in [9] (at 57.5 µM (top of the series)). Moreover, the max response in test [9] (setting [25]) is 0.155% and 8.83%; in test [9] (setting [26]), -0.659% and 14%.
In the case of `CC(=O)N(OCc1ccccc1)[C@@H]1c2cc(C#N)ccc2OC(C)(C)[C@H]1O`, in test [13], the Potency was 15.8 µM (active). The Potency result in test [14], in [12] and in test [15] was “inactive” in each case.
As to `CC(=O)N[C@@H](C(=O)O)C(C)(C)SN=O`, the values for the activity change, negative = inhibition in test [16], in [18] and in [9] (at 57.5 µM (top of the series)) were -1.8% (inactive), 9.84% (inactive) and 9.07% (inactive), respectively. The Potency result in test [17], in test [2], in [3], in test [5], in test [23] and in test [24] was “inactive” in each case. For the same compound, the Potency result in test [11] and in [12] was “inactive” each time. Moreover, in test [1] (at 38 µM (top of the series)), the activity, negative = inhibition was 2.94% (inactive). Besides, the Potency in test [19] and in [20] was > 46 µM (inactive) each time. Besides, the compound was classed as inactive in [4], in test [21], in [22], in test [6] and in test [8]. Also, the figures for the max response in [9] (setting [25]) and in test [9] (setting [26]) were 15.4% and 28.4%, respectively.
